Assay results reported in PubChem BioAssay AID463173 (ICCB-Longwood Screening Facility, Harvard Medical School, 2010).
The whole screen tested about 52,000 compounds, of which about 4,300 (8.3%) were called active. The full list was thinned out, with actives kept by preference. A number with no mark means an inactive call. Rule as the data show it: active = survival mostly below about 52% (no sharp cut-off); inactive = mostly above about 56%.

system: DeltatarO mutant; test: S. aureus survival, RN4220 and DeltatarO strains – OD600, teichoic acid synthesis inhibitors, primary screen (AID 463173); conditions: S. aureus RN4220 wild type/DeltatarO growth, OD600, 18 h, active compounds read low, screened at 18.75 µg/mL (by protocol)

| Structure (SMILES) | survival |
| --- | --- |
| Cc1nnc(SCc2ccc(Cl)cc2Cl)o1 | 80% |
| CCC(CC)C(=O)Nc1ccc(-c2cn3cccnc3n2)cc1 | 91% |
| COc1cccc(NC(=O)NCc2ccc3c(c2)CCN3C(=O)c2ccccc2)c1 | 52% (active) |
| COc1cc(OC)cc(C(=O)Nc2cc(-c3nc4ccccc4s3)ccc2OC)c1 | 42% (active) |
| COc1ccccc1Cn1ccn(Cc2c(F)cccc2Cl)c(=O)c1=O | 110% |
| CCc1ccc(NC(=O)Cn2c(-c3cncs3)nc3ccccc32)cc1 | 59% |
| CC1CCN(C(=O)CSc2nnc(-c3ccccc3Cl)o2)CC1 | 104% |
| COc1ccc(NC(=O)CN(c2ccccc2OC)S(C)(=O)=O)c(OC)c1 | 75% |
| Cc1ccc(NC(=O)CCCn2nc(C)c3c(C)n(-c4ccccc4)nc3c2=O)c(Cl)c1 | 89% |
| COc1ccc(CNC(=O)CSc2nc(-c3ccc(OC)c(OC)c3)cc(C(F)(F)F)n2)cc1 | 72% |
| Cc1cccc(NC(=O)Cn2cc(C(=O)C3CCCCC3)c3ccccc32)c1C | 63% |
| COc1ccccc1C1CC(=O)N(c2cccc(C(F)(F)F)c2)C2=C1C(=O)OC2 (stereo not given) | 56% |
| O=C(c1cc(=O)c2cc(Cl)ccc2o1)N(Cc1ccccc1)C1CCS(=O)(=O)C1 (stereo not given) | 51% |
| Cc1cccc(N(C)S(=O)(=O)c2nnc(NC(=O)C(C)(C)C)s2)c1 | 99% |
| Cc1ccc(-c2nc3ccccn3c2Nc2ccc3c(c2)OCO3)cc1 | 73% |
| O=S(=O)(c1ccc(C2CCCCC2)cc1)N1CCN(c2ccc(Cl)c(Cl)c2)CC1 | 54% (active) |
| Cc1nn(-c2ccccc2)c2sc(C(=O)Nc3ccc(Br)cc3)cc12 | 26% (active) |
| Cc1ccc(-c2nc3ccc(Cl)cn3c2Nc2ccc3c(c2)OCCO3)s1 | 107% |
| COc1cccc(OCCCCn2c(-c3ccc(Cl)cc3)nc3ccccc3c2=O)c1 | 62% |
| Nc1c(C(=O)Nc2ccc(C(F)(F)F)cc2)sc2nc(-c3cccs3)ccc12 | 70% |
| COc1cc(Cl)c(C)cc1NC(=O)CCn1c(=O)c2cccn2c2cccnc21 | 83% |
| Cc1nc2nncn2c(N2CCN(c3ccccc3)CC2)c1C | 83% |

| Structure (SMILES) | survival |
| --- | --- |
| CCOC(=O)c1ccc(NC(=O)CSc2nc3ccccc3c(=O)n2CCC(=O)NC2CCCCC2)cc1 | 91% |
| CCCN(C(=O)Cc1c(C(=O)O)[nH]c2ccc(Cl)cc12)c1ccc(OCC)cc1 | 47% (active) |
| Cc1ccc2c(c1)nc(SCC(O)c1ccc(Br)cc1)n2C (stereo not given) | 70% |
| COc1ccccc1CNC(=O)c1ccc2nc(CCc3ccccc3)oc2c1 | 83% |
| COc1ccc(Nc2nc3ccccc3nc2NS(=O)(=O)c2ccc(C)cc2)c(OC)c1 | 63% |
| COc1ccc(CNC(=O)c2cccn2-c2nnc(N3CCCCC3)s2)c(OC)c1 | 0% (active) |
| COc1ccc(OC)c(CNC(=O)c2ccc(NC(=O)c3nsc4ccccc34)cc2)c1 | 80% |
| COc1ccccc1C(=O)Nc1ccccc1C(=O)OCc1cc(=O)n2ccsc2n1 | -5% (active) |
| Cc1ccc(NC(=O)CCc2nc(-c3ccccc3F)no2)c(C)c1 | 93% |
| Cc1ccc(-c2noc(-c3ccccc3OCC(=O)Nc3ccccc3[N+](=O)[O-])n2)cc1 | 60% |
| Cc1ccc(C)c(N2CCN(C(=O)Cn3cnc4nc5c(cc4c3=O)CCCC5)CC2)c1 | 87% |
| CCOc1ccccc1CNC(=O)c1cnc2sc(N3CCOCC3)nn2c1=O | 67% |
| CCOC(=O)c1sc2ccccc2c1S(=O)(=O)Nc1ccc(N(C)C)cc1 | 126% |
| COc1ccc(N2CCN(C(=O)c3ccc4c(c3)N(Cc3ccc(F)cc3)C(=O)c3ccccc3S4=O)CC2)cc1 (stereo not given) | 116% |
| CCOc1ccc(CCNC(=O)CSc2nc3ccccc3nc2Cc2ccc(C)cc2)cc1OCC | 112% |
| Cc1noc(-c2ccc(-c3noc(-c4cccc(F)c4)n3)cc2)n1 | 76% |
| COc1cc2ccccc2cc1C(=O)Nc1ccc2oc(-c3ccc(Cl)cc3)nc2c1 | 59% |
| Cc1cccc(NC(=O)C2CCN(S(=O)(=O)c3cccc4nsnc34)CC2)c1C | 88% |
| CCOc1cccc(-c2nc3ccccc3c(=O)o2)c1 | 35% (active) |
| COc1ccc(-n2nc(C(=O)NCCc3ccc(OC)c(OC)c3)c3c4ccccc4n(C)c3c2=O)cc1Cl | 95% |
| c1ccc(C2SCCN2c2ccccc2)cc1 (stereo not given) | 97% |
| CCCn1cnc2cc(NC(=O)c3cc(OC)c(OC)c(OC)c3)ccc21 | 66% |

| Structure (SMILES) | survival |
| --- | --- |
| CCOc1ccc(NC(=O)c2ccc(F)c(S(=O)(=O)N(Cc3ccc(C(=O)OC)cc3)Cc3ccc(OC)c(OC)c3)c2)cc1 | 47% (active) |
| CCOC(=O)c1cccc(NC(=O)[C@@H](c2ccccc2)N2Cc3ccccc3C2=O)c1 | 58% |
| N#CC(C#N)=C(C(C#N)=C1Nc2ccccc2N1)c1ccccc1F | 59% |
| COc1ccccc1CNC(=O)CCC(=O)N1CC(C)Sc2ccccc21 (stereo not given) | 111% |
| O=C(CCC1N=C2c3ccccc3N=C(SCc3ccccc3F)N2C1=O)NCc1ccc(F)cc1 (stereo not given) | 69% |
| O=C(Cc1csc2nc(-c3ccccc3)cn12)NCc1ccc(F)cc1 | 90% |
| Cc1ccc(-n2cnc3cc(C(=O)NCc4ccccc4Cl)ccc32)c(C)c1 | 37% (active) |
| CCOC(=O)c1cc2c(=O)n3ccccc3nc2n(CC2CCCO2)c1=NC(=O)c1ccccc1Br (stereo not given) | 47% (active) |
| O=C(C1CCN(c2nc3ccccc3[nH]2)CC1)N1CCN(c2cccc(Cl)c2)CC1 | 8% (active) |
| COc1cccc(CNC(=O)Cn2c(C)c3cnn(-c4ccccc4)c(=O)c3c2C)c1 | 94% |
| CN(Cc1ccccc1)C(=O)CSc1nc2ccccc2n1Cc1ccccc1F | 86% |
| CCOC(=O)Cn1c(=O)oc2cc(S(=O)(=O)NC(C)c3ccccc3)ccc21 (stereo not given) | 66% |
| COc1ccccc1CNC(=O)CSCc1nc(-c2ccc(OC)c(OC)c2)oc1C | 71% |
| CN(C)c1ccc(CNC(=O)c2cnc3sc(N4CCOCC4)nn3c2=O)cc1 | 85% |
| COc1ccc(OCCn2nnc3sc4c(c3c2=O)CCCC4)cc1 | 83% |
| Cc1ccc(NCc2nc3ccccc3n2CCOc2ccccc2)cc1 | 3% (active) |
| COc1ccc(NCc2cc3cc4c(cc3n(CC(=O)Nc3ccc(C)cc3)c2=O)OCO4)cc1 | 67% |
| COc1ccc(Cn2c(=O)n(-c3ccc(C)cc3)c(=O)c3c2c2cc(C)ccc2n3C)cc1 | 100% |
| CC(=O)c1cccc(Nc2ncnc3c2cnn3C)c1 | 67% |
| CCOc1ccc(CCNC(=O)c2ccc3c(c2)sc2nc(-c4ccc(F)cc4)cn23)cc1OCC | 42% (active) |
| CCCCCn1c(C(C)NC(=O)c2ccccc2)nc2ccccc21 (stereo not given) | 81% |
